# Measurements published in PubChem BioAssay AID1825 (The Scripps Research Institute Molecular Screening Center, 2009).
# In all, about 290,000 compounds went through this assay and about 2,300 (0.79%) were called active. Cut-off read from the data, not from the text of the source: active = inhibition above about 22%; inactive = the rest. For the sample, actives were picked, then their nearest neighbours and some compounds at random.
# Assay: IEC-6 cell viability reduction – luminescence, cytotoxicity control for KLF5 inhibitor project, primary screen (AID 1825);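 note: 0% = plate median of test compound wells and 100% = cytotoxic reference compound wells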
# Details: IEC-6 cytotoxicity, at 5 µM, active compounds read high
row,SMILES,inhibition
1,CCc1cccc(NC(=O)C2CCCN(S(=O)(=O)c3ccc4[nH]c(=O)ccc4c3)C2)c1 (stereo unspecified),-2.8% (inactive)
2,Cn1c(=O)c2c(nc(NCCc3ccccc3)n2Cc2ccccc2)n(C)c1=O,-1.8% (inactive)
3,CCN(CC)c1ccc(NC(=O)c2ccc(Cl)nc2)cc1,55.7% (active)
4,NC(=O)c1oc2ccccc2c1NC(=O)Cc1ccccc1,-3.9% (inactive)
5,Cn1cccc1/C=N/NC(=O)c1ccc(OC(F)(F)C(F)F)cc1,2.6% (inactive)
6,Cc1ccc(Nc2nc(N3CCOCC3)nc(N3CCOCC3)n2)cc1Cl,68.1% (active)
7,Cc1cccc(NC(=O)c2ccc(S(=O)(=O)N(C)CC3CCCO3)cc2)c1C (stereo unspecified),-2.6% (inactive)
8,CCN(Cc1nc2ccccc2c(=O)[nH]1)Cc1cc(=O)oc2cc(C)c(C)cc12,2% (inactive)
9,S=C(c1ccc(-c2ccccc2)o1)N1CCCCC1,1.6% (inactive)
10,COc1ccccc1NC(=O)c1ccc(N2CC3CC(C2)c2cccc(=O)n2C3)c(NC(=O)c2cccnc2)c1 (stereo unspecified),2.1% (inactive)
11,COCCN1C(=O)C(=O)/C(=C(/O)c2ccc(S(=O)(=O)N3CCOCC3)cc2)C1c1ccc(O)c(OC)c1 (stereo unspecified),-5.5% (inactive)
12,COc1ccc(Cl)cc1NC(=O)CN(C)Cc1ccc(OC)c(OC)c1,5.1% (inactive)
13,Cc1ccc(OCC(=O)Nc2ccc(N3CCN(C(=O)c4ccco4)CC3)cc2)c(C)c1,-14.8% (inactive)
14,COc1ccc(-c2cn(-c3ccc(OC)cc3)c(=S)[nH]2)cc1,-3.2% (inactive)
15,CC1CCCN(S(=O)(=O)c2ccc(-c3ccc(=O)[nH]n3)o2)C1 (stereo unspecified),2.6% (inactive)
16,NS(=O)(=O)c1cccc(NC(=O)CSc2nc3ccccc3n2-c2ccccc2)c1,-1.5% (inactive)
17,CC[C@H]1CN2CCc3cc(OC)c(OC)cc3[C@@H]2C[C@@H]1C[C@H]1NCCc2cc(OC)c(OC)cc21,98.9% (active)
18,CCOC(=O)N1CCN(CCC(=O)Nc2ccccc2)CC1,-5.3% (inactive)
19,O=C(N=C1SC2CS(=O)(=O)CC2N1c1cc(Cl)ccc1Cl)C1CC1 (stereo unspecified),-6.4% (inactive)
20,Cc1cc(C)n(-c2nc(C(F)(F)F)nc3ccccc23)n1,5.6% (inactive)
21,Cn1nccc1C(=O)NC1CCCc2c1cnn2-c1ccccc1F (stereo unspecified),25.7% (active)
22,Cc1ccc(C(=O)/C=C/c2c(C)nn(-c3ccccc3)c2Cl)cc1,7.3% (inactive)
23,CC(=O)c1ccc(Oc2cc(C)nc(-n3nc(C)cc3C)n2)cc1,85.4% (active)
24,O=C(COC(=O)c1cccs1)Nc1ccccc1Cl,-3.8% (inactive)

row,SMILES,inhibition
1,COc1ccc(Nc2ncc(C(=O)N3CCN(c4ccccc4OC)CC3)c3ccccc23)cc1,11.7% (inactive)
2,COCCN1C(=O)N(c2ccc(Cl)cc2)C(=O)C1CC(=O)Nc1cc(OC)cc(OC)c1 (stereo unspecified),-2.6% (inactive)
3,Cc1nc(Nc2ccc3c(c2)OCCO3)c2nnn(Cc3ccccc3Cl)c2n1,22.2% (active)
4,COc1ccc(CN2CCC(n3nccc3NC(=O)CCCc3ccccc3)CC2)cc1C,2.8% (inactive)
5,Cc1cccc(NC(=O)C(C)SCc2ccccc2)c1 (stereo unspecified),0.6% (inactive)
6,O=C(NNc1ccccn1)c1ccc(Cl)nc1,-4.7% (inactive)
7,Cc1cccc2c1N(CC(=O)OC(C)C)C(=O)C2=O,2.7% (inactive)
8,Cc1ccc(/C=N/NC(=O)COc2ccccc2-c2ccccc2)cc1,85.6% (active)
9,CN1CCN(c2ccc(NC(=O)c3ccccc3)cc2)CC1,-2.5% (inactive)
10,CC(=O)NC(Cc1c[nH]c2ccccc12)C(=O)NCCc1ccccc1 (stereo unspecified),-0.3% (inactive)
11,O=c1[nH]cnc(O)c1C(c1ccc(F)cc1)c1c(O)nc[nH]c1=O,-4.2% (inactive)
12,Cc1cc(-c2ccc(C)c(S(=O)(=O)NCCCN(Cc3ccccc3)C(C)C)c2)on1,6.1% (inactive)
13,CC(C)[C@@H]1COC(c2cccc(C3=N[C@H](C(C)C)CO3)c2)=N1,2.1% (inactive)
14,COc1ccccc1N1CCN(S(=O)(=O)c2ccc3c(c2)NC(=O)CS3)CC1,2.9% (inactive)
15,COc1ccc(C(=O)Nc2ccc(NC(=O)C(C)C)nc2)cc1,-0.5% (inactive)
16,COc1ccc(Nc2nnc(C)c3ccccc23)cc1,-4% (inactive)
17,O=[N+]([O-])c1ccccc1S(=O)(=O)Nc1cccc2cccnc12,55.6% (active)
18,CCCCNC(=O)CCn1nc(-c2ccc(Cl)cc2)ccc1=O,-2.4% (inactive)
19,COc1ccccc1CCNC(=O)c1c(C)nn(CC(C)C)c1Cl,-4.6% (inactive)
20,Cc1ccc(N2CC(C(=O)NCCS(=O)(=O)N3CCN(c4ccccc4)CC3)CC2=O)cc1 (stereo unspecified),-4.2% (inactive)
21,Cc1oc2cc3oc(=O)ccc3cc2c1C,3.1% (inactive)
22,Cc1cccc(N2C(=O)c3cccnc3C2=O)c1,3.1% (inactive)
23,Cc1onc(C(=O)NCc2ccc(F)cc2)c1[N+](=O)[O-],-2.3% (inactive)
24,CC(NC(=O)COc1cccnc1[N+](=O)[O-])c1ccc(Cl)cc1Cl (stereo unspecified),-1.6% (inactive)

row,SMILES,inhibition
1,Cc1ccc(N2C(=O)C(Cc3ccccc3)NC2=S)cc1 (stereo unspecified),24.6% (active)
2,CNC[C@H](CC1CCCCC1)NC[C@H](NCCC1CCCC1)[C@H](C)O,36.1% (active)
3,COc1ccc(NC(=O)c2cccc3c2C(=O)N(CC2CCCO2)C3)cc1OC (stereo unspecified),-0.8% (inactive)
4,COc1ccccc1CCNS(=O)(=O)c1cn(C)nc1C,-1.7% (inactive)
5,CCCCCCn1cc(C(=O)O)c(=O)c2cc(F)c(N3CCCCC3)cc21,2.5% (inactive)
6,Cc1cnc(NC(=O)c2ccccn2)s1,8.9% (inactive)
7,COc1ccc(C23NCCN2C(=O)c2ccccc23)cc1 (stereo unspecified),1.3% (inactive)
8,CCN(C(=O)COC(=O)c1ccc(COc2ccc3c(C)cc(=O)oc3c2)cc1)C1CCS(=O)(=O)C1 (stereo unspecified),-1.8% (inactive)
9,COc1ccc(-c2nc3n(c(=O)c2C#N)CCS3)c(OC)c1,1.6% (inactive)
10,Fc1ccc2[nH]c3c(N4CCN(Cc5ccc6c(c5)OCO6)CC4)ncnc3c2c1,19.7% (inactive)
11,CCOC(=O)C(=Cc1ccccc1OC)C(=O)OCC,-0.6% (inactive)
12,O=C1NC(Nc2nc3ccccc3s2)(C(F)(F)F)C(=O)N1C1CCCCC1 (stereo unspecified),28.2% (active)
13,Cc1ccc(NS(=O)(=O)c2ccc(C)c(NC(=O)COc3ccc4ccccc4c3)c2)c(C)c1,-2% (inactive)
14,CSc1ncc(Cl)c(C(=O)Nc2cc(C)ccc2C)n1,4.1% (inactive)
15,COc1ccccc1-c1nnc(SCC(=O)Nc2ccccc2)o1,-0.6% (inactive)
16,COc1ccccc1C1C2=C(COC2=O)Nc2cc3c(cc21)OCO3 (stereo unspecified),92.2% (active)
17,NS(=O)(=O)c1cccnc1Nc1cccc(Cl)c1,-0.6% (inactive)
18,C/C(=N\N(C)C)c1ccc(OCCOc2ccc([N+](=O)[O-])cc2)cc1,2.8% (inactive)
19,CCOC(=O)c1ccc(NC(=O)c2cccnc2)cc1,-6.9% (inactive)
20,CSCc1nnc(NC(=O)c2ccc(S(=O)(=O)N3CCCCC3C)cc2)o1 (stereo unspecified),-0.9% (inactive)
21,C[C@@H]1C[C@@H]2O[C@H]2/C=C\C=C\C(=O)Cc2c(Cl)c(O)cc(O)c2C(=O)O1,44.5% (active)
22,Cc1cc(Nc2ccc(Cl)cc2)nc(N2CCOCC2)n1,11.5% (inactive)
23,CCOC(=O)N1CCN(C(=O)c2cn(C)c3ccc(S(=O)(=O)N(CC)CC)cc3c2=O)CC1,-5.4% (inactive)
24,CCC1CCCCN1C(=O)CSc1nc2c(c(=O)n1C)SC(C)C2 (stereo unspecified),0% (inactive)

row,SMILES,inhibition
1,O=S(=O)(Cc1nnnn1-c1ccccc1)c1ccccc1,1.5% (inactive)
2,CSc1nnc2ccc(-c3ccc(C)cc3)nn12,23.2% (active)
3,O=C(CSc1nnc(CNC(=O)c2ccc(F)cc2)o1)Nc1ccc2c(c1)OCO2,8.3% (inactive)
4,O=c1oc2ccccc2cc1-c1cn(-c2ccccc2)c(=S)[nH]1,30.6% (active)
5,COc1ccc(-c2csc(NC3OC(=O)c4ccccc43)n2)cc1 (stereo unspecified),18.7% (inactive)
6,COc1cc(OC)nc(S(C)(=O)=O)n1,6.6% (inactive)
7,C=C(C)Cn1c(C)cc(C)c(S(=O)(=O)c2ccccc2C)c1=O,-2.1% (inactive)
8,CCC(CC)C(=O)Nc1c2c(nn1-c1ccc(C)cc1)CS(=O)(=O)C2,-3% (inactive)
9,Cc1cccc(-n2ncc(Cl)c(Cl)c2=O)c1,97.5% (active)
10,C=CCC1(CC=C)CCCN1C(=O)c1cc(COc2ccc(-n3cncn3)cc2)on1,22.6% (active)
11,COc1ccc2cc(S(=O)(=O)Nc3ccccn3)ccc2c1,1.9% (inactive)
12,CCOc1ccccc1CNS(=O)(=O)c1cc(-c2cc(C)no2)ccc1C,2.7% (inactive)
13,Cc1nn(CC(=O)N2CCCCC2)c(=O)c2nn(-c3ccccc3)c(C)c12,-5.3% (inactive)
14,COC(=O)C(C)Sc1nc2c(c(=O)n(C)c(=O)n2C)n1Cc1cccc(C)c1 (stereo unspecified),-2.6% (inactive)
15,NS(=O)(=O)c1ccccc1NC(=O)c1c(O)c2ccccc2[nH]c1=O,-0.5% (inactive)
16,COC(=O)C1=C(C)NC(=O)CC1c1ccccc1OC (stereo unspecified),-0.1% (inactive)
17,COC(=O)c1sccc1NS(=O)(=O)c1ccc(F)cc1F,1% (inactive)
18,COc1ccc(/C=C/c2noc(-c3ccccc3OC(C)=O)n2)cc1,-0.4% (inactive)
19,COc1cccc(NC(=O)CN(C)C(=O)c2ccccc2CCc2ccccc2)c1,-3.1% (inactive)
20,O=C(Nn1cc(C(=O)N2CCN(c3ccccc3F)CC2)c2ccccc2c1=O)c1cnccn1,23.7% (active)
21,O=C(NCCCn1ccnc1)c1cc(Br)c(Br)s1,-4.3% (inactive)
22,Cc1cccnc1NC(=O)c1cccc(S(=O)(=O)N2CCN(c3ccc(F)cc3)CC2)c1,2.3% (inactive)
23,Cc1ccc(/C=C2\CCn3c2nc2cc(C(=O)O)ccc2c3=O)c(C)c1,1.8% (inactive)
24,N#C/C=C/N1CCN(Cc2ccc3c(c2)OCO3)CC1,-5.9% (inactive)
